Screening results from PubChem.
CYP2C19 inh – human CYP2C19 inhibition. P33261. CYP2C19 Supersomes, luciferin-H EGE luminescence, 30 min. inhibition, % at 5 µM. actives 21% (n = 96,000);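 active means CYP2C19 inhibition above a set limit at 5 µM in the primary screen, cut at about 50% in these data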;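 further: plate controls were negative control wells for no effect and 2.5 mM tranylcypromine positive control for full effect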
MRP resist rev – MRP-mediated drug resistance reversal | H69AR cells + 2 uM doxorubicin, CellTiter-Glo, 72 h | differential viability (reversal), % at 10 µM | actives 0.04% (n = 85,000);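 active means viability drop by adding the cancer drug above about 55%, with treated viability meeting a 40% cutoff, limit read from the data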;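 further: viability without doxorubicin minus viability with 2 µM doxorubicin for each compound; larger differential means the compound sensitizes cells more to doxorubicin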
CYP2C9 inhib – human CYP2C9 inhibition; AID 777; P11712; inhibition, % at 5 µM; CYP2C9 Supersomes, luciferin-H conversion, luminescence; actives 20% (n = 96,000);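 active means blocking of liver enzyme CYP2C9 beyond about 50% at 5 µM, limit read from the data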
Target sequence (P11712 whole entry, looked up): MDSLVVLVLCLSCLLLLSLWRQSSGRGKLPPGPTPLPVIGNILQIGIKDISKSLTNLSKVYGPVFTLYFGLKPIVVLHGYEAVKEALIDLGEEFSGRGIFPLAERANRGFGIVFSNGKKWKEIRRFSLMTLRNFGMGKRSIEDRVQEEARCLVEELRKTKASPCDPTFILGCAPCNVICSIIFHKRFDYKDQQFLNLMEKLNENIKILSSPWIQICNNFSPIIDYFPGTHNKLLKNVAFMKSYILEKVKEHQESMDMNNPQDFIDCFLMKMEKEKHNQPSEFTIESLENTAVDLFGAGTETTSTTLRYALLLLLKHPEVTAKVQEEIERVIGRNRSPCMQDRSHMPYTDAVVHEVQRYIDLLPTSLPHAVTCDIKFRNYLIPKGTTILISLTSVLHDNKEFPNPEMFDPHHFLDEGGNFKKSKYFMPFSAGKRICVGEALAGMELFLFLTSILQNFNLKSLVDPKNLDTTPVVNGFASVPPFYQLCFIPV
MRP-1 activ – activators of MRP-1. H69AR cells + doxorubicin, viability rescue, CellTiter-Glo. viability increase, % at 10 µM. actives 0.61% (n = 140,000);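 active means viability gain under doxorubicin at or above a set limit, the compound median plus 3 SD, cut at about 4.7% in these data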;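 further: MRP-1 overexpressing cells given doxorubicin 25 µM after compound pretreatment; 18-22 h compound pretreatment then 72 h with doxorubicin before readout; 0% = doxorubicin-only wells and 100% = vehicle-treated cells without doxorubicin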
CYP2C9 act – CYP2C9 (human) activation. P11712. recombinant CYP2C9, luciferin-H conversion, luminescence; active compounds read high; factor 1 = untreated enzyme, 0 = blocked. activation factor at 5 µM. actives 1.4% (n = 96,000);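 active means activation factor of 2 or more for CYP2C9 at a 5 µM dose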;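 further: 0 = sulfaphenazole-blocked wells and 1 = vehicle-only wells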
CYP2C19 act – increases human CYP2C19 enzyme activity. P33261. recombinant CYP2C19, luciferin-H EGE luminescence; active compounds read high; 0 = fully inhibited enzyme, 1 = untreated enzyme. activation factor at 5 µM. 96,000 tested, under 10 active;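 active means activation factor of at least 2 at 5 µM in the primary screen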;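 further: 0 = wells with 2.5 mM tranylcypromine and 1 = vehicle-only wells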
* = called active by the depositor; . = no result given. Rows were chosen to be rich in hits. Some 21% of all compounds tested hit in one or more screens of this group.

SMILES	CYP2C19 inh	MRP resist rev	CYP2C9 inhib	MRP-1 activ	CYP2C9 act	CYP2C19 act
CS(=O)(=O)N1CCN(c2ccccc2F)CC1	16	-1	25	-1	0.7	0.8
Cc1cc(C)n(C(=O)COc2c(C)cccc2C)n1	46	11	10	0	0.9	0.5
COc1ccc(-c2nc(CS(=O)CC(=O)NC3CCCc4ccccc43)c(C)o2)cc1OC (centres undefined)	56*	-2	88*	-1	0.1	0.4
COc1ccccc1OCCOc1ccccc1/C=N/n1cnnc1	75*	-21	19	-2	0.8	0.3
Cc1cc(O)c(/C=N/Nc2cccc(Cl)c2)c(=O)o1	58*	.	71*	-3	0.3	0.4
COc1ccc(C(C)=O)cc1CSc1nnc(-c2ccccc2O)n1-c1ccccc1	45	.	53*	-2	0.5	0.5
Clc1ccc(-n2ncc3c(NCc4ccco4)ncnc32)cc1	.	-8	.	-5	.	.
CCc1c(C(=O)Nc2ccc(S(=O)(=O)N3CCOCC3)cc2)csc1C	35	-8	43	-1	0.6	0.6
O=C1CC(O)(C(F)(F)F)Oc2c1ccc1ccccc21 (centres undefined)	84*	-3	96*	-2	0	0.2
CC1=C(C(=O)c2ccccc2)C(c2cn(-c3ccccc3)nc2-c2ccc(Cl)cc2)NC(=S)N1 (centres undefined)	5	13	35	-2	0.6	0.9
CCOc1ccc2cc(C#N)c(SCC(=O)NC(C)CC)nc2c1 (centres undefined)	-5	-50	54*	-4	0.5	1
COC(=O)c1ccc(NC(=O)CSc2ccccn2)cc1	82*	6	54*	2	0.5	0.2
Cc1nn(C)c(=O)n1-c1ccc(Oc2ccccc2)cc1	22	.	91*	0	0.1	0.8
COc1ccc(-c2ccc(-c3noc(-c4ccccc4C)n3)c(OC)n2)cc1	4	15	-2	1	1	1
O=C(O)C1CC(=O)N(c2ccc(Br)cc2)C1 (centres undefined)	-15	1	-20	-1	1.2	1.2
O=C(COC(=O)C1(c2ccccc2)CC1)N1CCN(c2ccc(F)cc2)CC1	77*	-12	-6	-2	1.1	0.2
COc1ccc(-c2cc(C(=O)Nc3sc4c(c3C#N)CCCC4)c3ccccc3n2)cc1	.	.	.	6.0*	.	.
COCCn1c(C)cc(C(=O)COC(=O)CCc2ccc(S(=O)(=O)N3CCOCC3)cc2)c1C	0	17	-6	-1	1.1	1
Cc1ccc(C2=NNC(c3ccc(Cl)cc3)=Nc3ccccc32)o1	.	.	.	-3	.	.
CCC(=O)N1CCN(c2ccccc2NC(=O)c2ccc(OC)c(Cl)c2)CC1	74*	-18	82*	-3	0.2	0.3
COc1ccc(CN2CCCCC2C)c(C)c1C (centres undefined)	18	-7	1	-1	1	0.8
CCOC(=O)N1CCC(n2c(SCC(=O)Nc3nccs3)nc3ccsc3c2=O)CC1	26	27	61*	-5	0.4	0.7
C=CCn1c(SCc2c(C)noc2C)nnc1C1COc2ccccc2O1 (centres undefined)	33	-11	61*	-2	0.4	0.7
COc1ccc(OC)c(NS(=O)(=O)c2ccc(Cl)s2)c1	.	.	.	-5	.	.
CC(=O)Nc1ccc(NC(=O)CSC2=NCCS2)cc1	55*	7	81*	0	0.2	0.4
SMILES	CYP2C19 inh	MRP resist rev	CYP2C9 inhib	MRP-1 activ	CYP2C9 act	CYP2C19 act
CCc1cc2ccc(C)cc2nc1SCC(=O)c1ccc(NC(C)=O)cc1	63*	.	92*	-3	0.1	0.4
COc1ccc(CSCC(=O)N/N=C/c2ccccc2OCc2ccccc2)cc1	31	.	49	-2	0.5	0.7
CNC(=O)NC(=O)CSc1nc2ccccc2n1CCOC	7	2	19	-3	0.8	0.9
COc1ccc(CCN(C(=O)C(F)(F)F)C(C(=O)NC2CCCC2)c2cccs2)cc1OC (centres undefined)	85*	.	88*	-1	0.1	0.1
CCNC(=O)c1ccccc1-c1nc(-c2ccccc2Cl)no1	15	-7	76*	-1	0.2	0.8
Cc1csc2ncc(C(=O)NC(C)c3ccccc3)c(=O)n12 (centres undefined)	48	.	-36	-1	1.4	0.5
CCSc1nnc(NC(=O)CSc2nc3c(cc2C#N)CCCC3)s1	18	.	51*	-2	0.5	0.8
Cc1cccc(NC(=S)NNC(=O)c2nn(C)cc2Cl)c1	61*	.	18	2	0.8	0.4
CC(C)CC(=O)Nc1ccccc1Oc1ccccc1	25	-1	3	1	1	0.8
CCOC(=O)c1[nH]c(C)c(C(=O)Nc2ccc(Cl)cc2)c1C	14	2	3	0	1	0.9
CCCCC1(C)OC(=O)C(=Cc2ccc(N(CC)CC)cc2)C(=O)O1 (centres undefined)	54*	.	4	-2	1	0.5
CN(C)c1ccc(NC(=S)NCC2CCCO2)cc1 (centres undefined)	.	.	.	-1	.	.
COC(=O)CCn1[nH]c(=O)c2ccccc2c1=O	.	.	.	-2	.	.
COc1cc(C)nc(Oc2ccc(OCCOc3ccc(C)cc3)nn2)n1	35	6	48	-2	0.5	0.6
O=C(Nc1ccc(Cl)cc1Cl)c1n[nH]c(Cn2cncn2)n1	53*	.	51*	-1	0.5	0.5
O=C(C1Cc2ccccc2CN1S(=O)(=O)c1cccs1)N1CCCCCC1 (centres undefined)	82*	.	47	-3	0.5	0.2
Cc1sc2nc(C3CC3)nc(SCC(=O)N3CC(=O)Nc4ccccc43)c2c1C	30	.	66*	-1	0.3	0.7
CCCCn1c(C(C)NC(=O)c2cccs2)nc2ccccc21 (centres undefined)	22	8	44	0	0.6	0.8
CCOC(=O)c1cnc(SC2CC(=O)N(c3ccc(OC)c(OC)c3)C2=O)nc1N (centres undefined)	38	4	92*	1	0.1	0.6
Cn1nnnc1SCC(=O)Nc1ccccc1C(=O)NCc1ccccc1	-17	0	7	-1	0.9	1.2
CC(=O)COc1ccc2c3c(c(=O)oc2c1C)CCCCC3	83*	-8	15	-3	0.9	0.2
COc1ccc(Cl)cc1NC(=S)NCc1ccccn1	.	.	.	-2	.	.
O=C(O)c1ccc2c(c1)C(=O)N(c1cc(C(=O)O)ccc1Br)C2=O	9	-3	8	0	0.9	0.9
O=C1NCN(c2ccccc2)C12CCN(c1nnnn1-c1ccccc1)CC2	58*	3	20	-1	0.8	0.4
Cc1csc(N(C(=O)CCNC(=O)c2ccc([N+](=O)[O-])cc2)c2ccccc2)n1	.	.	.	-1	.	.
O=C(Nc1cc(C(F)(F)F)ccc1N1CCCCC1)c1ccc(Br)o1	17	6	15	-2	0.8	0.8
CN1CCN(c2ccc([N+](=O)[O-])cc2C(=O)c2ccc(Cl)cc2)CC1	58*	.	14	-2	0.9	0.4
